Common to all, as to assay: NCI-60 one-dose screen, 48 h (100 = growth as untreated, 0 = no growth, -100 = all killed)
Conditions in all cases: 10 µM unless noted

In assay [1] the test system is T-47D breast.
Assay [2] deals with BT-549 breast.
Assay [3] has as its system MDA-MB-435 melanoma.
Assay [4] relates to MCF7 breast.
In assay [5] the test system is HCT-116 colon.
Assay [6] has as its system HCC-2998 colon.
Assay [7] has as its system KM12 colon.
Assay [8] has as its system SW-620 colon.

Compounds without any hit were thinned out: in the full panel of roughly 83,000, 20% have a hit.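 Results are percent growth after 48 hours of single-concentration exposure. 100 means growth as in untreated cells, lower positive values show inhibition; negative values down to -100 show cell death.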 Values without a mark were called inactive. Activity calls are given as the source filed them. Rule for the calls: active = growth percent below 10; inactive = the rest.

For the compound `COc1ccncc1C#Cc1cncc(C(=O)Nc2ccc(CN3CCN(C)CC3)c(C(F)(F)F)c2)c1`, the growth in assay [1] was 55.9%; in assay [2], 50.9%; in assay [3] it was 15.4%; in assay [4], 6.1% (active); in assay [5], 8.44% (active); in assay [6], 40.9%. For the same compound, the growth in assay [7] was 6.75% (active).

With `COc1cc2c(cc1[N+](=O)[O-])-c1ccc([N+](=O)[O-])cc1/C2=N/NC(N)=S`, the growth was 57.4% in assay [1]; 61.6% in assay [2]; 40.6% in assay [8]; 22.5% in assay [4]; 33.8% in assay [5]; 72.8% in assay [6]. The growth in assay [7] was 70.5%.

On to `c1ccc(-c2nn(-c3ccccc3)[n+](-c3ccccc3-c3ccccc3)n2)cc1`, for which the growth in assay [1] is 19.2%; in assay [2], -0.13% (active); in assay [3], 6.4% (active); in assay [4], 8.29% (active); in assay [5], 7.4% (active); in assay [6] it was 18.9%. Further, in assay [7], the growth was 9.9% (active).

`COc1cc2c(cc1[N+](=O)[O-])-c1ccc([N+](=O)[O-])cc1/C2=N\O`: the growth is 91.1% in assay [1]; 73.1% in assay [2]; 75.2% in assay [8]; 58% in assay [4]; 71.8% in assay [5]; 106% in assay [6].

As to `CC(C)(C#N)N1CCN(c2ccccc2Cl)CC1`, the growth in assay [1] was 102%; in assay [2], 98.1%; in assay [3], 97.3%; in assay [4], 106%; in assay [5] it was 98.4%; in assay [6] it was 91.4%. The growth in assay [7] is 106%.

In the case of `O=S(=O)(NCCNc1nccc(-c2c(-c3ccc(F)c(O)c3)nc3sccn23)n1)c1ccccc1`, the growth was 68.8% in assay [1]; 114% in assay [2]; 34.1% in assay [3]; 76.1% in assay [4]; 34.3% in assay [5]; 95% in assay [6]. Further, the growth in assay [7] was 71.2%.

On to `Cc1cn(-c2cc(C(=O)Nc3cccc(C#Cc4cccc5[nH]nc(N)c45)c3)cc(C(F)(F)F)c2)cn1`, for which the growth in assay [1] was 54.2%; in assay [2], 43.2%; in assay [3] it was 41.7%; in assay [4] it was 64.8%; in assay [5] it was 23.3%; in assay [6], 62.8%. In assay [7], the growth was 64.6%.

Turning to `CN(C)c1ccc(-c2c(C#N)c(N)n3nc(N)c(C#N)c3c2C#N)cc1`, the growth in assay [1] is 59.5%; in assay [2] it was 69.1%; in assay [3], 97%; in assay [4], 99.3%; in assay [5] it was 99.3%; in assay [6] it was 83.6%. Further, the growth in assay [7] is 75.4%.

On to `Cn1c(=O)c2[nH]c(CCCc3nc4c([nH]3)c(=O)n(C)c(=O)n4C)nc2n(C)c1=O`, for which the growth is 96.4% in assay [1]; 121% in assay [2]; 111% in assay [3]; 92.8% in assay [4]; 108% in assay [5]; 112% in assay [6]. In assay [7], the growth is 118%.

For `Cn1ncc2c(Nc3ccccc3Cl)nc(Cl)nc21`, the growth in assay [1] was 99.7%; in assay [3], 113%; in assay [8], 126%; in assay [4], 104%; in assay [5] it was 99.4%; in assay [6], 109%. For the same compound, the growth in assay [7] was 126%.

For `NC(=S)N/N=C(\c1ccc(Cl)cc1)C1CC1`, the growth is 30.6% in assay [1]; 114% in assay [2]; 93.8% in assay [3]; 18.5% in assay [4]; 3.65% (active) in assay [5]; 102% in assay [6]. In addition, the growth in assay [7] was 100%.

In the case of `O=C(CSc1nc2sc3c(c2c(=O)n1Cc1ccccc1)CCCC3)N1CCN(c2ccccc2)CC1`, the growth in assay [1] is 80.9%; in assay [2] it was 90.1%; in assay [3] it was 101%; in assay [4], 95.5%; in assay [5], 85.4%; in assay [6], 103%. Further, the growth in assay [7] is 101%.

In the case of `NC(=O)c1ccc[n+](CC(=O)N2CCN(c3cc4c(cc3F)c(=O)c(C(=O)O)cn4C3CC3)CC2)c1`, the growth in assay [1] is 99.1%; in assay [2], 87.3%; in assay [3], 75.2%; in assay [4], 62.4%; in assay [5] it was 37.1%; in assay [6], 115%. Besides, in assay [7], the growth was 90.1%.

In the case of `CS(=O)(=O)c1ccc(-c2cc3c(oc2=O)-c2ccccc2OC3O)cc1` (stereo unspecified), the growth in assay [1] is 90.4%; in assay [2], 107%; in assay [3], 111%; in assay [4] it was 84.8%; in assay [5], 95.9%; in assay [6], 97.5%. The growth in assay [7] is 95.1%.

As for `Clc1ccc(N2N=C(c3cccc(Nc4ccncc4)c3)CC2c2ccc(Br)cc2)cc1` (stereo unspecified), the growth in assay [1] was 48.7%; in assay [2], 116%; in assay [3], -83.1% (active); in assay [4], -51.5% (active); in assay [5], 105%; in assay [6], -67.7% (active). Besides, the growth in assay [7] is -51% (active).

Regarding `Clc1ccc(N2N=C(c3cccc(Nc4ccncc4)c3)CC2c2ccc3c(c2)OCO3)cc1` (stereo unspecified), the growth is 82.2% in assay [1]; 87.1% in assay [2]; -77.6% (active) in assay [3]; -17.4% (active) in assay [4]; 18.4% in assay [5]; 1.72% (active) in assay [6]. The growth in assay [7] was 2.3% (active).

With `CC1(C)CCCN1CCCN1c2ccccc2Sc2ccc(Cl)cc21`, the growth in assay [1] is 68.5%; in assay [2], 56.3%; in assay [3] it was 51.5%; in assay [4] it was 45.3%; in assay [5] it was 33.3%; in assay [6] it was 56.7%. Moreover, the growth in assay [7] was 56.1%.

With `Cc1c2c(cc[n+]1Cc1ccccc1)c1ccc(OCC3CCCCC3)cc1n2CC1CCCCC1`, the growth in assay [1] was -74.1% (active); in assay [2], -91% (active); in assay [3], -84.9% (active); in assay [4] it was -92.3% (active); in assay [5], -98.3% (active); in assay [6], -93.2% (active). In addition, the growth in assay [7] is -99.9% (active).

For the compound `CN1CCCC1=Nc1ccccc1`, the growth in assay [1] was 106%; in assay [2], 130%; in assay [8], 112%; in assay [4], 97.2%; in assay [5], 114%; in assay [6], 110%. In assay [7], the growth is 114%.

Turning to `Clc1cc(Cl)cc(N2N=C(c3cccc(Nc4ccncc4)c3)CC2c2ccc(Br)cc2)c1` (stereo unspecified), the growth in assay [1] was 81.1%; in assay [2] it was 112%; in assay [3], -14.7% (active); in assay [4] it was -46.4% (active); in assay [5], 108%; in assay [6], -39.9% (active). In assay [7], the growth is -34.3% (active).

As to `Clc1ccc(C2CC(c3cccc(Nc4ccncc4)c3)=NN2c2ccc(Cl)cc2)cc1` (stereo unspecified), the growth in assay [1] is 52.2%; in assay [2], -80.2% (active); in assay [3], -79% (active); in assay [4] it was -41.1% (active); in assay [5] it was -73.2% (active); in assay [6] it was -74% (active). In addition, in assay [7], the growth is -77.3% (active).

`CC(=O)N1N=C(c2cccc(Nc3ccncc3)c2)CC1c1ccc2c(c1)OCO2` (stereo unspecified): the growth in assay [1] was 74.1%; in assay [2], -44.5% (active); in assay [3] it was 35.1%; in assay [4], 71.4%; in assay [5], -52.3% (active); in assay [6] it was 94.2%. Further, the growth in assay [7] was 88.2%.

For the compound `O=S(=O)(NCCCNc1nccc(-c2c(-c3cccc(O)c3)nc3occn23)n1)c1ccc(Br)cc1`, the growth in assay [1] was 83.2%; in assay [2] it was 105%; in assay [3] it was 40.6%; in assay [4] it was 98.8%; in assay [5] it was 65.2%; in assay [6], 121%. The growth in assay [7] is 94.4%.

In the case of `Nc1c(Cl)cc([N+](=O)[O-])cc1Br`, the growth in assay [1] is 97.8%; in assay [2], 97.5%; in assay [3], 91.4%; in assay [4], 99.9%; in assay [5] it was 105%; in assay [6], 93.7%. Also, in assay [7], the growth was 103%.

For the compound `COc1cc2nnn3c4ncccc4c(N=O)c3c2cc1OC`, the growth in assay [1] is 51.8%; in assay [3] it was 90.5%; in assay [8], 46.3%; in assay [4] it was 21.4%; in assay [5], 28.9%; in assay [6] it was 106%. The growth in assay [7] was 87%.

Take `CCCCCCOc1ccc(/C=N/Nc2cc(C)nc3ccc(Br)cc23)cc1`: the growth in assay [1] was -11% (active); in assay [2], 106%; in assay [3] it was -87.7% (active); in assay [4], -67% (active); in assay [5] it was -66.4% (active); in assay [6], -94.5% (active). Also, in assay [7], the growth is -84.7% (active).
